Each structure is given as a SMILES string. In all, about 16,000 compounds went through this assay and about 4,000 (25%) were called active. Roughly 26% stayed inconclusive and do not appear here. A selection follows. Values without a mark were called inactive. Calls follow the shape of the dose curve; as a rule, active = well fitted curve in the direction sought with a large enough effect; inconclusive = small, poorly fitted or top-dose-only effect, or effect the other way; inactive = no such curve, though single readings can be large or run the other way.
% is scaled to controls: 0 for no effect and ±100 for the full control effect.

Chain of Cytochrome P450 2C9 (Homo sapiens) (P11712 whole entry, looked up): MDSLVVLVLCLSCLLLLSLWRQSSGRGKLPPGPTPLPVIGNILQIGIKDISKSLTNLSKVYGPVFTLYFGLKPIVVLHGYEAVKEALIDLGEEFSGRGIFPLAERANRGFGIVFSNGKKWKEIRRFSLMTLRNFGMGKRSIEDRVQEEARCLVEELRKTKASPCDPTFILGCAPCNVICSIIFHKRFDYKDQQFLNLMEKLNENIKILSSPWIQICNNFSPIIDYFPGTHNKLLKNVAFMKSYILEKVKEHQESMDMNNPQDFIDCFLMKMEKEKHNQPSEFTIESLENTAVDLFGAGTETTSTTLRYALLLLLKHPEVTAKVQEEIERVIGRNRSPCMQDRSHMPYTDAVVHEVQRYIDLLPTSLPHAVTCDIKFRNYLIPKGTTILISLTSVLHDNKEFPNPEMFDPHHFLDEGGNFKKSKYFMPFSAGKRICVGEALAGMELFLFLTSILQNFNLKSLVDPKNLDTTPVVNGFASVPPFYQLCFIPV

This assay has as its target Cytochrome P450 2C9 (Homo sapiens) (UniProt P11712). As to the kind of experiment: Cytochrome panel assay with activity outcomes. The note with it: recombinant CYP, pro-luciferin dealkylation, luminescence, p450-cyp2c9; series mostly up to 57.1 µM; activity, negative = inhibition: at the top concentration.
On to `O=C(N/N=C/c1ccco1)c1ccc(Br)o1`, for which the “activity, negative = inhibition” value was 16.9%. The same measure, in the same setting: for `CCCn1nc(Oc2nc(NCC)nc(NCC)n2)ccc1=O` the value was -26.2%.

As to `COC(=O)c1cc(OC)c(OC)cc1NC(=S)N1CCCCC1`, the “activity, negative = inhibition” value was -15.7%. In the case of `CCOc1ccc(N2C(=O)CN=C2Nc2ccccc2Cl)cc1`, the “activity, negative = inhibition” value was -15.4%.

Turning to `N#Cc1c(-c2ccc3c(c2)OCO3)ccn2nc(-c3cccc(C(F)(F)F)c3)nc12`, the “activity, negative = inhibition” value was 6.23%. On to `O=S(=O)(NCc1cccnc1)c1ccc(Cl)nc1`, for which the “activity, negative = inhibition” value is -12.7%.

Consider `COc1ccc(NC(=O)N2CCCC3(CCNCC3)C2)cc1`, for which the “activity, negative = inhibition” value was -5.11%. As to `O=C(O)c1ccc(C(=O)Nc2cccc3ccccc23)c(C(=O)O)c1`, the “activity, negative = inhibition” value is -2.72% [at 11.4 µM]. `O=C(c1csnn1)N1CCC[C@@]2(CCN(Cc3nccs3)C2)C1`: the “activity, negative = inhibition” value was -2.79%. On the same count and under the same terms, for `Cc1noc(C)c1-c1nc(NCc2cccs2)c2ccccc2n1` the value was -11.4% [at 2.29 µM]. On to `COCCNC(=O)CSc1nc2cc(OC)c(OC)cc2c(=O)n1Cc1ccco1`, for which the AC50 was 2.24 µM (active). Still for that read-out and setting: then `Cc1ccc(-c2cc(C(=O)NN=C3CCCC3)c3ccccc3n2)cc1`, with 12.6 µM (active). As to `C/C(=C\C(=O)c1ccc(Cl)cc1)NCc1ccc2c(c1)OCO2`, the AC50 was 7.94 µM (active).

Turning to `CCC(=O)Nc1ccc(NC(=O)CSc2nnnn2-c2cccnc2)cc1C`, the “activity, negative = inhibition” value is -19.7%. Still for that read-out and setting: for `Cn1cccc1C(=O)N1CCC2(CCN(Cc3nccs3)CC2)CC1` the value was -0.0603%; for `CC(/C=C/c1ccco1)=N/NC(=O)c1ccccc1Cl`, -14.2%. As for `CCc1c(C)nc2ncnn2c1NCCc1ccc(OC)cc1`, the AC50 is 1.58 µM (active). For the molecule `NCCNC(=O)c1ccc(Cl)cc1`, the AC50 result was “inactive”. For the molecule `c1ccc(CCSc2nccn2-c2ccccc2)cc1`, the AC50 is 15.8 µM (active). Same read-out and setting: then `CCC[C@@H]1C[C@@]1(CCC)C(NC(=O)c1ccco1)c1ccc(Cl)cc1` (stereo partly drawn), with 15.8 µM (active); and `CCN(CC)S(=O)(=O)c1cc(C(=O)Nc2ccncc2)ccc1Cl`, with 0.141 µM (active). Regarding `Cn1cnc2c(NCc3ccccc3)nc(NCCO)nc21`, the “activity, negative = inhibition” value is 22.9%. Take `Cc1cnc(CNc2ncnc3ccc(-c4ccccc4C(F)(F)F)cc23)cn1`: the activity, negative = inhibition was -21.8% [at 2.29 µM]. For `COc1ccc2[nH]cc(CCNc3ncnc4ccc(-c5ccccc5CN(C)C)cc34)c2c1`, the “activity, negative = inhibition” value is -13.9% [at 2.29 µM]. Turning to `CC(O)CN(CCC(N)=O)CCC(N)=O` (stereo not drawn), the “activity, negative = inhibition” value was -3.23%. Still for that read-out and setting: then `O=C(O)/C(=C\c1ccc(O)cc1)c1cccc2ccccc12`, with -3.39% [at 11.4 µM]; and `O=CN1CCN(C[C@H](O)CN2CCCCC2)CC1`, with -3.16% [at 11.4 µM]. Regarding `C#CCCCO/N=C1/C[C@@H](O)[C@@H](O)[C@@H]2[C@@H]3C(=O)N(CC)C(=O)[C@H]3CC[C@@H]12`, the activity, negative = inhibition was 0.179% [at 11.4 µM]. On to `N#Cc1ccc(CN2CCCC3(CCN(S(=O)(=O)c4ccccc4)CC3)C2)cc1`, for which the AC50 was 12.6 µM (active). With `COc1ccc(CNc2ncnc3ccc(-c4ccccc4OC)cc23)c(OC)c1`, the AC50 was 0.398 µM (active). On to `Cc1cccc(CNc2nc(-c3ccccc3CN(C)C)nc3ccccc23)c1`, for which the “activity, negative = inhibition” value was -1.33% [at 2.29 µM]. The same measure, in the same setting: for `CC(=O)NNC(=O)CCC(=O)Nc1ccccc1` the value was -2.97%. For the molecule `COc1cccc(NC(=O)COC(=O)c2c3c(nc4ccccc24)CCC(C)C3)c1` (stereo not drawn), the half-maximal activity concentration (AC50) was 11.2 µM (active).

For `Cc1cc(-c2ccccc2)nnc1NCCN1CCOCC1`, the activity, negative = inhibition is 4.93% [at 25.6 µM]. For `CCOc1cc(C2CC(=O)c3c(ccc4ccccc34)N2)ccc1O` (stereo not drawn), the half-maximal activity concentration (AC50) was 3.16 µM (active).

`COC(=O)N1CCC2(CC1)CN(C(=O)Nc1ccc(OC)cc1)C2`: the “activity, negative = inhibition” value was -26.8%.

Regarding `NNC(=O)CNc1cccc(Br)c1`, the activity, negative = inhibition was 1.94% [at 11.4 µM]. Consider `COc1ccc(/C=C(/C#N)C(=O)Nc2cc(C)ccc2C)cc1C(=O)O`, for which the “activity, negative = inhibition” value is 6.97%.

Turning to `Cc1cnc(CNc2nc(-c3ccc(C(=O)N(C)C)cc3)nc3ccccc23)cn1`, the activity, negative = inhibition is 6.85% [at 2.29 µM]. For the molecule `COc1cccc(NC(=O)c2oc3ccccc3c2NC(=O)c2ccc3c(c2)OCO3)c1`, the concentration at half-maximal activity (AC50) was 3.55 µM (active). On the same count and under the same terms, for `COc1ccc(-c2cc(C(F)F)nc(-n3nc(C)cc3C)n2)cc1` the value was 28.2 µM (active). With `Cc1noc(C)c1C(=O)N1CCC[C@@]2(CCN(C(=O)Nc3cccc(F)c3)C2)C1`, the “activity, negative = inhibition” value was -5.02%. In the case of `CC(C)/C(=N/[N+](C)(C)C)c1ccccc1`, the “activity, negative = inhibition” value was 9.65% [at 11.4 µM]. As for `COc1ccc(NC(=O)N2CC[C@@]3(CCCN(C(=O)c4cnccn4)C3)C2)cc1`, the “activity, negative = inhibition” value is -2.53%.

Regarding `CN1CCN(c2nc3c(c(=O)n(C)c(=O)n3C)n2C)CC1`, the “activity, negative = inhibition” value is 0.789% [at 11.4 µM]. Consider `N#Cc1ccc(CN2CCC3(CC2)CCN(C(=O)c2ccncc2)CC3)cc1`, for which the AC50 entry is “inactive”. Regarding `CCNc1ncc2nc(-c3cc(F)cc(F)c3)c(=O)n(Cc3cccs3)c2n1`, the “activity, negative = inhibition” value is 25.7%. On the same count and under the same terms, then `Cc1c(NC(=O)Nc2c(Cl)cccc2Cl)c(=O)n(-c2ccccc2)n1C`, with -2.44% [at 11.4 µM].

Source of the values: PubChem BioAssay AID1851 (National Center for Advancing Translational Sciences (NCATS), 2009).
